Results reported in PubChem BioAssay AID463095 (Sanford-Burnham Center for Chemical Genomics, 2010).
The list shows a part of the results. A number with no mark means an inactive call.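 How the source made its calls: active means proliferation increase above 40% at any of the four tested concentrations; inactive means the rest.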

Assay: MIN6 insulinoma cell replication enhancers – MIN6 cells, mouse, confirmation (AID 463095)
Conditions: MIN6 beta-cell proliferation, ATPlite luminescence, 48 h; series mostly up to 50 µM; proliferation increase: at the top concentration

**Q.** For `COC(=O)COc1cc(C)cc2oc(=O)c3c(c12)CCCC3`, which “proliferation increase” value is on record?
**A.** 2.6%

**Q.** Which “proliferation increase” value does the source give for `c1cc2c(cc1CCNC1CCCCCC1)OCO2` here?
**A.** -3.3%

**Q.** For `O=C(N/N=C/c1c(O)n(Cc2ccccc2)c(=O)[nH]c1=O)c1ccccc1`, which “proliferation increase” value is on record?
**A.** 0.3%
